The nature of assay [1]: NCI Yeast Anticancer Drug Screen. Data for the rad50 strain (AID 155).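 Further: 0% = growth of vehicle-only cultures of the same strain.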 The note with it: S. cerevisiae rad50 strain growth inhibition; at 50.0 µM; hits give high values. The essentials: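 Growth of the mutant yeast was measured after compound exposure and referenced to vehicle-treated cultures.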
Assay [2] in a line: NCI Yeast Anticancer Drug Screen. Data for the mec2-1 strain (AID 157). The note with it: S. cerevisiae mec2-1 strain, at 50.0 µM, hits give high values. An outline of the steps: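 Mutant yeast (mec2-1) grown with compound; growth inhibition relative to vehicle control reported.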
Assay [3] can be described thus: NCI Yeast Anticancer Drug Screen. Data for the sgs1 mgt1 strain (AID 161).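 Further: 0% = growth of cultures given vehicle only.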 The conditions noted are these: S. cerevisiae sgs1 mgt1 strain, at 50.0 µM, hits give high values. The essentials: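 Percent growth inhibition was derived by comparing compound-exposed mutant yeast with vehicle-exposed cultures. The strain carries alterations in DNA damage repair.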
The nature of assay [4]: NCI Yeast Anticancer Drug Screen. Data for the cln2 rad14 strain (AID 165).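 Further: 0% = growth equal to vehicle treated cultures.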 The note with it: S. cerevisiae cln2 rad14 strain, at 50.0 µM, hits give high values. The essentials:
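Readout is yeast growth inhibition versus vehicle-treated controls, using a strain with cln2 and rad14 alterations exposed to compound.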

Assay [5] in a line: NCI Yeast Anticancer Drug Screen. Data for the bub3 strain (AID 167). The conditions noted are these: S. cerevisiae bub3 mutant strain, at 50.0 µM, hits give high values. The essentials: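 Whole-cell yeast assay. The mutant strain was incubated with compounds, and growth inhibition was determined by comparison with vehicle-treated cells.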
The nature of assay [6]: NCI Yeast Anticancer Drug Screen. Data for the mlh1 rad18 strain (AID 175). The note with it: S. cerevisiae mlh1 rad18 strain growth inhibition; at 50.0 µM; hits give high values. The essentials: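 Genetically defined yeast (DNA repair-deficient) exposed to compounds; growth inhibition determined relative to vehicle.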

The panel holds about 79,000 compounds, 15% with a hit somewhere; the sample as a whole holds those more often. Unmarked numbers belong to inactive results. Active and inactive are the calls of the source. No stated cut-off is given here; in the data, active means growth inhibition above about 70%; inactive means the rest.

The text below walks through data of PubChem BioAssay (NCI).

With `OC(c1cc2ccccc2c2ccccc12)C1CCCCN1` (configuration not stated), the growth inhibition in assay [1] is 21.9%; in assay [2] it was 16.9%; in assay [3], 43.8%; in assay [4], 13.2%; in assay [5], 20%; in assay [6] it was 36.2%.

Turning to `CCSCC1OC(n2cnc3c(=S)nc(N)[nH]c32)C(O)C1O` (configuration not stated), the growth inhibition in assay [1] is 15.2%; in assay [2] it was 10.1%; in assay [3], -0.75%; in assay [4] it was 16.4%; in assay [5] it was 11.8%; in assay [6], 21.1%.

Consider `N#CC1=C(N)NC(=O)C(C(N)=O)C1c1ccccc1Cl` (configuration not stated), for which the growth inhibition in assay [1] was -16.6%; in assay [2] it was -13.4%; in assay [3], -12.1%; in assay [4], -11.3%; in assay [5], -11.4%; in assay [6], -12.8%.

Consider `Cc1nc(N)nc(C)c1N=Nc1ccc(Cl)cc1Cl`, for which the growth inhibition is -0.75% in assay [1]; 6.8% in assay [2]; 0.5% in assay [3]; -7.3% in assay [4]; -5.25% in assay [5]; 9.6% in assay [6].

Consider `CCCCCCCCCCCCCCCC(=O)OCC(O)C1OC(=O)C(O)=C1O` (configuration not stated), for which the growth inhibition in assay [1] was 28.1%; in assay [2], -0.75%; in assay [3], 4.6%; in assay [4], 9.15%; in assay [5], 24.2%; in assay [6], 46.7%.

With `O=C(Cc1ccccc1)N(Cc1ccccc1)Cc1ccccc1`, the growth inhibition is 96.8% (active) in assay [1]; 98.7% (active) in assay [2]; 98.8% (active) in assay [3]; 91.9% (active) in assay [4]; 92.4% (active) in assay [5]; 97.9% (active) in assay [6].

As to `CCOC(=O)c1cc2nc3ccccn3c(=O)c2cc1N`, the growth inhibition in assay [1] is -1.15%; in assay [2], -17.5%; in assay [3], 0.85%; in assay [4], -36.3%; in assay [5], -9.3%; in assay [6], -8.45%.

In the case of `O=C(/C=C/c1cccs1)c1ccc(Cl)s1`, the growth inhibition was -18.3% in assay [1]; -33.3% in assay [2]; -2.55% in assay [3]; -7.45% in assay [4]; -6.5% in assay [5]; 0.2% in assay [6].

On to `COC(=O)C1OC1(C)c1ccccc1` (configuration not stated), for which the growth inhibition is 2.3% in assay [1]; 4.6% in assay [2]; -0.25% in assay [3]; -0.35% in assay [4]; -1.95% in assay [5]; -2.55% in assay [6].

As to `CCOC(=O)CC1(C)SCCN1C(N)=O` (configuration not stated), the growth inhibition was 2.25% in assay [1]; 4.35% in assay [2]; -5.85% in assay [3]; -26.3% in assay [4]; 4% in assay [5]; -10.2% in assay [6].

As to `CCOC(=O)N/N=C(\CC)NO`, the growth inhibition is 2.45% in assay [1]; 1.35% in assay [2]; -7.7% in assay [3]; -7% in assay [4]; 12.8% in assay [5]; 5.7% in assay [6].

Regarding `O=C(NC1CCCCC1)c1cccnc1`, the growth inhibition in assay [1] is -11.4%; in assay [2], -2.2%; in assay [3], -17.1%; in assay [4] it was -10.9%; in assay [5], -14.5%; in assay [6] it was -13.5%.

Consider `Cc1ccc([N+](=O)[O-])cc1NC(=O)C(=O)Cc1cc(=O)oc2cc(O)ccc12`, for which the growth inhibition in assay [1] was -4.85%; in assay [2], -22.9%; in assay [3], -28.3%; in assay [4], 23.9%; in assay [5] it was -16.1%; in assay [6], -6.25%.

On to `ClC(=Nc1ccccc1)c1cc(N2CCOCC2)ccn1`, for which the growth inhibition in assay [1] was 24.1%; in assay [2], 11.1%; in assay [3], 13.3%; in assay [4], 8.35%; in assay [5] it was 19.1%; in assay [6], 14%.

As for `CCOC([O-])=N/C(=N/[n+]1ccc(C)cc1)c1ccccc1`, the growth inhibition in assay [1] was 8.35%; in assay [2] it was 5.55%; in assay [3], -3.45%; in assay [4], -16.1%; in assay [5], -15.1%; in assay [6], -12.5%.

`CCNCCNC(=O)c1ccc(I)cc1`: the growth inhibition was -33.9% in assay [1]; -7.2% in assay [2]; -4.2% in assay [3]; 6.65% in assay [4]; -14.8% in assay [5]; -10.8% in assay [6].

In the case of `NC(=O)C12OC1(Cl)CCCC2(Cl)Cl` (configuration not stated), the growth inhibition in assay [1] was 1.05%; in assay [2], -27.9%; in assay [3], 8.5%; in assay [4], 9.05%; in assay [5] it was 18%; in assay [6] it was 18.2%.

As for `Nc1nc2c(nc(OCc3ccccc3)n2C2OC(CO)C(O)C2O)c(=O)[nH]1` (configuration not stated), the growth inhibition in assay [1] is 23.5%; in assay [2], 10.8%; in assay [3] it was 2.65%; in assay [4], 8.95%; in assay [5] it was 0.5%; in assay [6], 16.1%.

In the case of `Oc1ccc(N=Cc2ccc(C=Nc3ccc(O)cc3)cc2)cc1`, the growth inhibition in assay [1] was -22.9%; in assay [2] it was -12.6%; in assay [3], -19%; in assay [4], -7.7%; in assay [5], -13.4%; in assay [6], -16.4%.

As for `CCCCC(Nc1nncs1)Nc1nncs1`, the growth inhibition in assay [1] was -8.9%; in assay [2] it was -18%; in assay [3] it was 9.85%; in assay [4], 3.7%; in assay [5] it was 11.3%; in assay [6], 2.6%.

As for `CN(CCc1ccccn1)c1ccc2c(c1)C(=O)c1ccccc1-2`, the growth inhibition is 46.9% in assay [1]; 13.4% in assay [2]; -1.8% in assay [3]; -13.1% in assay [4]; -2.7% in assay [5]; 9.85% in assay [6].

With `Cn1cnnc1Sc1c([N+](=O)[O-])ncn1C`, the growth inhibition in assay [1] is -3.3%; in assay [2], -5.25%; in assay [3], -5%; in assay [4], 22.5%; in assay [5] it was 15.6%; in assay [6], -11.6%.
